Screening data deposited in PubChem by Johns Hopkins Ion Channel Center.
In the library only some 1.6% were active in any assay of this set; here they are far more common.
KCNQ2 block – inhibitors of rat KCNQ2 potassium channel; O88943; CHO-K1 KCNQ2, FluxOR thallium flux, 20 min; hits give low values; B-score at 10 µM; 1.1% of 310,000 active; AID 2156;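 active = fluorescence ratio B-score at most minus 3 library SDs, with starting brightness B-score within 2 library SDs, cut at about -5.5 in these data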
Target sequence (O88943 whole entry, looked up): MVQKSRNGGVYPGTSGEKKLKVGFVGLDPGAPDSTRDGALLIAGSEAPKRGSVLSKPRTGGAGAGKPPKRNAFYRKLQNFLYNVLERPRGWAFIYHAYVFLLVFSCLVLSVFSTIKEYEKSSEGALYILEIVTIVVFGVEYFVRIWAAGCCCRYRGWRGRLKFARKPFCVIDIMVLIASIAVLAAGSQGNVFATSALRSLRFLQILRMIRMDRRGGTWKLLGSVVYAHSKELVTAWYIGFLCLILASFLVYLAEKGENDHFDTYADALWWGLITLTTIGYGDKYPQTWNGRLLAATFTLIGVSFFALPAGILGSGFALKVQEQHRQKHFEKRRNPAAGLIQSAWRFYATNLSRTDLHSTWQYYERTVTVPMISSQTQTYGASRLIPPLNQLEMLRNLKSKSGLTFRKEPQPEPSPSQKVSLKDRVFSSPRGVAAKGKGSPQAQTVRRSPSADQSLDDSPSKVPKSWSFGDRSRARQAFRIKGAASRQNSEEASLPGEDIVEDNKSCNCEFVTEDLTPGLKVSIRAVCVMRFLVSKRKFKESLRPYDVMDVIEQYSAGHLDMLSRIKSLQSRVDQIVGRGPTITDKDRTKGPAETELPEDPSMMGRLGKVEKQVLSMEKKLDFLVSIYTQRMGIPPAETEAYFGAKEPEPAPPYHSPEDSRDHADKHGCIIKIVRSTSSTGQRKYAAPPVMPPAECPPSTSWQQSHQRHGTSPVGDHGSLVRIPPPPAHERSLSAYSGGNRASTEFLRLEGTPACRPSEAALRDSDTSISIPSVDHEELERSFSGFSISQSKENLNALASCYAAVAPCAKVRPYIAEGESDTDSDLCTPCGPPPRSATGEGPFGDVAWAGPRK
KCNQ2 pot – enhances the rat KCNQ2 potassium channel; AID 2239; O88943; 0.54% of 310,000 active; CHO-K1 KCNQ2, FluxOR thallium flux fluorescence; hits give high values; B-score at 10 µM;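 active = fluorescence ratio B-score at least 3 SD of library B-scores, with initial fluorescence B-score within 3 of them, cut at about 5.3 in these data; same plate scores as AID 2156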;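 also: B-score of peak minus minimum over baseline fluorescence ratio after K+ and Tl+ stimulus; positive B-score means potentiation of KCNQ2 with more thallium influx and brighter signal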
Kir21 conf inh – confirmation of mouse Kir2.1 potassium channel inhibitors; shares compounds with KCNQ2 pot; Kir2.1-expressing cells, FluxOR thallium flux fluorescence; hits give low values; Tl flux remaining, % of negative control (hits give low values), % at 10 µM; 41% of 2,300 active;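 active = Primary-screen hit whose thallium flux fell at least 3 control SD below untreated wells in both duplicates, with normal baseline fluorescence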;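 also: 0% = blank wells without stimulus and 100% = stimulated no-compound controls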
HEK293 ctr – alters thallium flux in parental HEK293 cells, Kir2.1 counter-screen. shares compounds with KCNQ2 pot. FluxOR thallium flux fluorescence; 0% = unstimulated blank wells. FluxOR signal as % of negative control (100 = no effect), % at 10 µM. 19% of 2,300 active. AID 2105;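 active = dye signal at least 3 control SD above or below untreated wells in both duplicates, raw fluorescence within 3, either direction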;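 also: percent is based on the flux ratio of peak minus minimum fluorescence over baseline F0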
CHO-K1 Tl ctr – parental CHO-K1 activity in KCNQ2 potentiator counter-screen; shares compounds with KCNQ2 pot; parental CHO-K1 cells, FluxOR thallium flux fluorescence; zero = vehicle mean+3SD, 100% = vehicle-minus-blank window; activity increase over 3SD of controls, % at 10 µM; 43% of 1,200 active;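 active = signal rise of at least 3 SD above the untreated control mean, in both duplicate wells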;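 also: counter screen of KCNQ2 potentiator hits so any rise reflects channel-independent effects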
KCNQ1 sel pot – tests whether KCNQ2 potentiators also act on human KCNQ1 | AID 2283 | CHO KCNQ1 stable, FluxOR thallium flux fluorescence; beyond 3SD, as % of vehicle-control signal | 28% of 1,200 active | activation over 3SD threshold, % at 10 µM | shares compounds with KCNQ2 pot;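 active = fluorescence ratio rise of at least 3 SD of vehicle wells above their mean, in both replicate wells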;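 also: 0% = vehicle mean plus 3 SD and 100% = vehicle minus unstimulated blank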
KCNQ2 pot conf – rat KCNQ2 channel potentiator confirmation; potentiation, less the hit threshold, % at 10 µM; AID 2287; shares compounds with KCNQ2 pot; 68% of 1,200 active; CHO-KCNQ2 cells, FluxOR thallium flux fluorescence;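 active = fluorescence ratio rising 3 SD or more over the vehicle control mean in both replicates, plus primary screen hit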;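 also: peak minus minimum thallium fluorescence divided by baseline after K/Tl stimulus; 0% = vehicle mean plus 3 SD and 100% = vehicle minus unstimulated blank difference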
Kir2-1 sel – tests whether KCNQ2 potentiators also affect mouse Kir2.1; shares compounds with KCNQ2 pot; HEK293 Kir2.1, FluxOR thallium flux fluorescence; activity over 3SD threshold, % at 10 µM; 2% of 1,200 active; AID 2345;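 active = fluorescence ratio rise of at least 3 SD above the vehicle-control mean, seen in both replicates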;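 also: 0% = vehicle mean plus 3 SD and 100% = vehicle minus no-stimulus blank window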
KCNQ2 W236L pot – KCNQ2 potentiators acting on retigabine-insensitive rat KCNQ2 W236L mutant; shares compounds with KCNQ2 pot; CHO KCNQ2-W236L, automated patch clamp current; 10% of 940 active; current increase over 3SD of negative controls (%), hits give high values, % at 25 µM; AID 2558;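 active = current increase at least 3 SD of the untreated controls above them in both duplicate recordings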
Active calls of the source: *; i = inactive; · = no result given.

SMILES	KCNQ2 block	KCNQ2 pot	Kir21 conf inh	HEK293 ctr	others
O=C(CN1C(=O)CSc2ccc(S(=O)(=O)N3CCOCC3)cc21)NCc1ccc(F)cc1	i	·	·	·
Clc1ccc(-n2cnnn2)cc1	i	0.78	·	·
Cn1c(NCc2cc(Br)ccc2O)nc2ccccc21	i	0.81	·	·
Cc1ccc(NC(CC(=O)c2ccccc2)c2ccc(F)cc2)cc1 (configuration not stated)	i	·	·	·
CCCc1c(C(=O)N/N=C/c2cccc3ccccc23)nnn1-c1nonc1N	i	1.3	·	·
CC(=O)N1CCN(C(=S)Nc2cc(S(=O)(=O)N3CCOCC3)ccc2Cl)CC1	i	0.39	·	·
CCCCCCCn1c(NC(=O)CC)nc2ccccc21	i	10*	i	i	CHO-K1 Tl ctr=-21;KCNQ1 sel pot=-5;KCNQ2 pot conf=61*;Kir2-1 sel=-45;KCNQ2 W236L pot=i
OCCN1CCN(c2nc(-c3ccccc3O)nc3ccccc23)CC1	i	·	·	·
COc1cc(OC)cc(C(=O)Nc2ccc(C(=O)c3ccncc3)cc2)c1	i	11*	i	i	CHO-K1 Tl ctr=28*;KCNQ1 sel pot=42*;KCNQ2 pot conf=20*;Kir2-1 sel=-36;KCNQ2 W236L pot=i
CCOC(=O)CN(C)C(=O)C1CCCN1C(=O)OC(C)(C)C (configuration not stated)	i	·	·	·
CC(C)C1N(C(=O)CN2CCCCC2)CCN1S(=O)(=O)c1ccccc1 (configuration not stated)	i	0.84	·	·
CS(=O)(=O)c1nc2c(cc1C#N)CCCC2	i	0.02	·	·
Cc1cccc(Nc2c([N+](=O)[O-])c(=O)oc3ccccc23)c1	i	·	·	·
OC(COc1ccc2cc(Br)ccc2c1)CN1CCCC1 (configuration not stated)	i	·	38%*	i
COc1ccc(C(=O)N/C(=C/c2cccs2)c2nc3ccccc3[nH]2)cc1OC	i	1.1	·	·
O=C(COC(=O)C1CCN(c2ccc(C(F)(F)F)cn2)CC1)c1ccc(F)cc1	i	·	·	·
COc1ccc(CNCC(O)(c2ccc(F)cc2)c2ccc(F)cc2)cc1	i	·	i	i
CC1=CC(C)(C)N(C(=O)CNC2CCCCC2)c2cc(C)ccc21	i	·	50%*	i
O=C(Cc1ccccc1)Nc1ccccc1N1CCCC1	i	13*	·	·	CHO-K1 Tl ctr=-15;KCNQ1 sel pot=-10;KCNQ2 pot conf=54*;Kir2-1 sel=-81;KCNQ2 W236L pot=i
Cc1cc(C(C)(C)C)cc(C)c1Cn1c2[n+](c3ccc(C(F)(F)F)cc31)CCCCC2	i	·	46%*	i
CCCCn1c(=N)n(CC(=O)c2ccco2)c2ccccc21	i	2.2	·	·
C[C@H](NC(=O)c1nc[nH]c1C(=O)N1CCc2ccccc2C1)C(=O)OCc1ccccc1	i	·	·	·
CCCCCCC/C(C)=N/NC(=O)CC(=O)NCCc1ccccc1	i	5.6*	i	i	CHO-K1 Tl ctr=7.3*;KCNQ1 sel pot=-16;KCNQ2 pot conf=-24;Kir2-1 sel=-36
Cc1ccc(-c2nnc(SCC(=O)Nc3ccccc3N3CCOCC3)o2)cc1	i	·	·	·
CN(c1ccccc1)S(=O)(=O)c1nnc(NC(=O)C2CCCCC2)s1	i	0.14	·	·
Cc1ccc(OCCC(=O)OCC(=O)Nc2ccccc2)cc1	i	·	·	·
